Assay results as given in PubChem BioAssay AID1159580 (chemical genetic matrix, 2015).
“And” between values parts separate entries of the source, which are not always exact repeats. Identical values can stand only once. Screen size: about 5,500 compounds; about 2,000 (36%) were called active. Another 18% or so got no clear call; they are omitted. Rule as the data show it: active = normalized growth mostly below about 0.91 (no sharp cut-off); inconclusive = no clear call, values can overlap the other calls; inactive = mostly above about 0.92. The list shows a part of the results.

Test: chemical genetic growth profiling, strain panel (AID 1159580);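 also: tested at 20 µM; growth read once vehicle control cultures reached saturation at 30 °C; 1 = growth at the plate median or of vehicle wells; lower values mean less growth of the strain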
Details: S. cerevisiae deletion strains, growth OD

Measured: normalized growth

COc1ccc(C(=O)c2ccccc2O)c(O)c1
active: locus YAL026C, strain drs2, stronger effect = lower value 0.815 | locus YAL030W, strain snc1, stronger effect = lower value 0.894 | locus YBL061C, strain skt5, stronger effect = lower value 0.818 | locus YBR009C, strain hhf1, stronger effect = lower value 0.806 | locus YBR021W, strain FUR4, stronger effect = lower value 0.817 | locus YBR023C, strain chs3, stronger effect = lower value 0.867 | locus YBR171W, strain sec66, stronger effect = lower value 0.823 | locus YBR231C, strain swc5, stronger effect = lower value 0.887 | locus YBR279W, strain paf1, stronger effect = lower value 0.902 | locus YCL011C, strain gbp2, stronger effect = lower value 0.876 | locus YCL016C, strain dcc1, stronger effect = lower value 0.905 | locus YCL061C, strain MRC1, stronger effect = lower value 0.888 | locus YCL069W, strain vba3, stronger effect = lower value 0.869 | locus YCR088W, strain abp1, stronger effect = lower value 0.888 | locus YDL040C, strain nat1, stronger effect = lower value 0.893 | locus YDL192W, strain arf1, stronger effect = lower value 0.915 | locus YDR001C, strain nth1, stronger effect = lower value 0.888 | locus YDR137W, strain rgp1, stronger effect = lower value 0.43 | locus YDR159W, strain sac3, stronger effect = lower value 0.757 | locus YDR195W, strain ref2 1.2 [resistant] | locus YDR297W, strain sur2, stronger effect = lower value 0.878 | locus YDR318W, strain mcm21, stronger effect = lower value 0.91 | locus YDR334W, strain swr1, stronger effect = lower value 0.89 | locus YDR335W, strain msn5, stronger effect = lower value 0.889 | locus YDR388W, stronger effect = lower value 0.92 | locus YDR392W, strain spt3, stronger effect = lower value 0.417 | locus YDR502C, strain sam2, stronger effect = lower value 0.871 | locus YEL003W, strain gim4, stronger effect = lower value 0.83 | locus YEL037C, strain rad23, stronger effect = lower value 0.874 | locus YEL061C, strain CIN8 (second series), stronger effect = lower value 0.874 | locus YER015W, strain faa2, stronger effect = lower value 0.876 | locus YER016W, strain bim1, stronger effect = lower value 0.883 | locus YER111C, strain swi4, stronger effect = lower value 0.885 | locus YER155C, strain BEM2 (second series), stronger effect = lower value 0.444 | locus YGL167C, strain pmr1, stronger effect = lower value 0.843 | locus YGL173C, strain kem1, stronger effect = lower value 0.817 | locus YGL227W, strain vid30, stronger effect = lower value 0.879 | locus YGL240W, strain doc1, stronger effect = lower value 0.734 | locus YGL248W, strain PDE1, stronger effect = lower value 0.876 | locus YGL253W, strain hxk2, stronger effect = lower value 0.799 | locus YGR135W, strain pre9, stronger effect = lower value 0.822 | locus YGR252W, strain gcn5, stronger effect = lower value 0.751 | locus YHR013C, strain ard1, stronger effect = lower value 0.725 | locus YHR027C, strain rpn1, stronger effect = lower value 0.883 | locus YHR142W, strain chs7, stronger effect = lower value 0.722 | locus YIR030C, strain dcg1, stronger effect = lower value 0.918 | locus YJL092W, strain hpr5, stronger effect = lower value 0.876 | locus YJL095W, strain BCK1 (second series), stronger effect = lower value 0.727 | locus YJL129C, strain trk1, stronger effect = lower value 0.8 | locus YJL154C, strain vps35, stronger effect = lower value 0.884 | locus YJL164C, strain tpk1, stronger effect = lower value 0.798 | locus YJL166W, strain qcr8, stronger effect = lower value 0.881 | locus YJL187C, strain SWE1, stronger effect = lower value 0.88
0.676 (active) and 0.932 (inactive): locus YJL095W, strain BCK1, stronger effect = lower value
inactive: locus YAL013W, strain DEP1, stronger effect = lower value 0.91 | locus YAL021C, strain ccr4, stronger effect = lower value 0.992 | locus YBR229C, strain ROT2, stronger effect = lower value 0.95 | locus YCL029C, strain bik1, stronger effect = lower value 0.929 | locus YDL005C, strain med2, stronger effect = lower value 0.918 | locus YDL035C, strain GPR1, stronger effect = lower value 0.962 | locus YDL074C, strain BRE1, stronger effect = lower value 0.845 | locus YDL101C, strain DUN1, stronger effect = lower value 0.944 | locus YDL134C, strain PPH21, stronger effect = lower value 0.933 | locus YDL185W, strain tfp1, stronger effect = lower value 0.921 | locus YDR069C, strain doa4, stronger effect = lower value 0.912 | locus YDR101C, strain arx1, stronger effect = lower value 0.949 | locus YDR150W, strain NUM1, stronger effect = lower value 0.961 | locus YDR162C, strain NBP2, stronger effect = lower value 0.926 | locus YEL061C, strain CIN8, stronger effect = lower value 0.952 | locus YER110C, stronger effect = lower value 0.913 | locus YER155C, strain BEM2, stronger effect = lower value 0.949 | locus YER167W, strain BCK2, stronger effect = lower value 0.951 | locus YFR010W, strain ubp6, stronger effect = lower value 0.902 | locus YGL078C, strain dbp3, stronger effect = lower value 0.947 | locus YGL086W, strain mad1, stronger effect = lower value 0.932 | locus YGR078C, strain PAC10, stronger effect = lower value 0.903 | locus YGR229C, strain SMI1, stronger effect = lower value 0.894 | locus YHR030C, strain SLT2, stronger effect = lower value 0.922 and 0.947 | locus YHR079C, strain IRE1 (second series), stronger effect = lower value 0.932 | locus YHR079C, strain IRE1, stronger effect = lower value 0.957 | locus YHR094C, strain hxt1, stronger effect = lower value 0.933 | locus YHR129C, strain ARP1, stronger effect = lower value 0.949 | locus YHR200W, strain rpn10, stronger effect = lower value 0.937 | locus YIL066C, strain RNR3, stronger effect = lower value 0.946 | locus YIL073C, strain SPO22, stronger effect = lower value 0.84 | locus YIL125W, strain kgd1, stronger effect = lower value 0.943 | locus YJL115W, strain asf1, stronger effect = lower value 0.91 | locus YJL134W, strain LCB3, stronger effect = lower value 0.953 | locus YJL168C, strain set2, stronger effect = lower value 0.938 | locus YJL187C, strain SWE1 (second series), stronger effect = lower value 0.896 | locus YJR043C, strain POL32, stronger effect = lower value 0.976
